# Screening data as filed in PubChem BioAssay.
# PfHsp40 rescue: restores yeast growth despite PfHsp40 toxicity; growth rescue, % at 12.5 µM; S. cerevisiae expressing PfHsp40, growth rescue, ATP luminescence; AID 504582; actives 0.68% (n = 340,000); in the data active = growth rescue above about 28%, passing the limit was not always enough;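 also: yeast W303a lacking pdr1 and pdr3 grown in galactose medium; growth measured after three days at 30 °C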
# PrPC TRFRET: cell surface PrPC inhibition, primary TR-FRET screen. P04156. TR-FRET read-out. inhibition, % at 13.8 µM. actives 0.43% (n = 370,000). AID 720596; in the data active = inhibition above about 24%; also: 0% = median of the test wells and 100% = reference compound wells
# PrP UTR inh: suppresses PrP 5' UTR mRNA reporter expression; cell-based PrP 5' UTR mRNA reporter, plate reader; inhibition, % (concentration not given with the values); actives 0.35% (n = 340,000); AID 488862; in the data active = inhibition above about 52%; also: 0 = median of the neutral control wells
# Mtb FBA inh: inhibits M. tuberculosis FBA enzyme; actives 2.3% (n = 360,000); inhibition, % at 1 µM; purified M. tuberculosis FBA, fluorescence read-out; P9WQA3; in the data active = inhibition above about 27%;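 also: 0% = vehicle and 100% = reference inhibitor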
# Target sequence (P9WQA3 whole entry, looked up): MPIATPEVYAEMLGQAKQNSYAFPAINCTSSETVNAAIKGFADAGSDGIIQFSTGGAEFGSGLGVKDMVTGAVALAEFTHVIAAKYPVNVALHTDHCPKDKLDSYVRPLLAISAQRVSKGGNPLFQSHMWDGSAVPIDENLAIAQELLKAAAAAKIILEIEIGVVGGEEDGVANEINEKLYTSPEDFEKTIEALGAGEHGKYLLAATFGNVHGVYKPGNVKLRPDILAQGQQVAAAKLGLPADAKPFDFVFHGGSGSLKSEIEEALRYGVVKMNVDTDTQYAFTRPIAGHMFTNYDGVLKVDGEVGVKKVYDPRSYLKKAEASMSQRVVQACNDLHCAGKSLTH
# BJeLR lethal: BJeLR cell viability loss; BJeLR (HRASV12) viability, CellTiter-Glo ATP luminescence, 48 h; inhibition, % (no concentration beside the values); actives 0.17% (n = 300,000); in the data active = inhibition above about 50%
# GDH-TPI inh: inhibits GDH-TPI coupling enzymes, artifact for Mtb FBA screen; GDH-TPI coupled enzyme counterscreen, NADH absorbance; inhibition, % at 4.8 µM; actives 1.2% (n = 360,000); in the data active = inhibition above about 30%;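 also: 0% = DMSO wells and 100% = wells lacking the enzyme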
# PrPC TRFRET cf: cell surface PrPC inhibition, TR-FRET confirmation. inhibition, % at 13.8 µM. shares compounds with PrPC TRFRET. actives 65% (n = 1,500). cell surface PrPC level; in the data active = inhibition above about 25%
# LD9 cytotox: LD9 cell cytotoxicity, PrPc inhibitor counter-screen. shares compounds with PrPC TRFRET. LD9 cells cytotoxicity, luminescence viability. inhibition, % at 13.8 µM. actives 29% (n = 1,500). AID 743201; in the data active = inhibition above about 9.5%
# * hit, by the source's call; / = not tested or not shown. An excerpt weighted towards active compounds, which were near 4.5% of everything screened.
SMILES,PfHsp40 rescue,PrPC TRFRET,PrP UTR inh,Mtb FBA inh,BJeLR lethal,GDH-TPI inh,PrPC TRFRET cf,LD9 cytotox
Cc1cc(SCCC(=O)O)nc2c(C)cccc12,17,71*,-6,2,-9,12,69*,4
O=C1OCCC1Sc1ncnc2sccc12 (stereo not given),5,31*,-17,0,-3,3,32*,3
Cc1cccc(CC(=O)NCCn2c(C)cc3ccccc32)c1,-1,27*,-28,-2,12,7,8,-4
CCOC(=O)C(C)Sc1nc2c(c(-c3cccs3)c1C#N)CCC2 (stereo not given),0,65*,-10,4,-11,8,76*,-4
CCOC(=O)CC1C(=O)NCCN1Cc1cccc(OC)c1 (stereo not given),0,-5,10,3,13,9,/,/
Cc1nnc(C)n1N=Cc1ccc(O)cc1O,/,1,/,/,/,/,/,/
S=c1nc[nH]c2c1[nH]c1ccc(Cl)cc12,1,43*,-15,-1,9,18,131*,7
Cc1cccc[n+]1C1C(c2ccc([N+](=O)[O-])cc2)C(C#N)=C(C(=C=[N-])C#N)NC1(O)C1CC1 (stereo not given),0,39*,-13,6,0,6,-4,2
CCOC(=O)c1c(C)[nH]c(C(=O)OCC(=O)Nc2ccc(Cl)cn2)c1C,1,2,3,4,/,11,/,/
Cc1ccc(C(=O)NCc2ccccc2)c(F)c1F,1,1,-23,-3,4,-2,/,/
Cc1cc2cc(CNC(=O)Nc3cccc(Cl)c3)ccc2n1C,-1,35*,-29,-2,-4,13,44*,-2
N#Cc1c(Cl)cccc1Oc1ccc(S(=O)(=O)Nc2ccccc2)cc1,1,3,0,2,4,7,/,/
Brc1c(-c2ccc3c(c2)OCO3)nc2ncccn12,0,-6,-28,3,-8,9,/,/
O=C1CCCN1C(=O)CSc1ccc2ccccc2n1,0,41*,-21,3,/,0,52*,1
COc1cc(/C=C/C(=O)NCCn2c(C)cc3ccccc32)cc(OC)c1OC,0,49*,-2,1,2,0,-4,10*
O=C1c2cccc3cccc(c23)C(=O)N1CCc1ccccc1,0,-10,-79,2,-4,18,/,/
CCOc1ccc(N(CC)C(=O)c2cn(CC)c(=O)c3cc(OC)c(OC)cc23)cc1,1,6,-15,2,-9,4,/,/
N#Cc1c(SCC(=O)Nc2nncs2)sc2c(O)cc(=O)[nH]c12,5,27*,12,-4,0,8,1,-4
CN(CC(=O)NC(=O)NC1CCCCC1)CC(=O)Nc1ccc(Cl)cc1,0,-2,-12,-1,/,-5,/,/
CN(C)NC1=CC(=[N+]2CCCC2)CC(C)(C)C1,0,-10,-20,1,2,7,/,/
Cc1ccc(SC2=C[C@@]3(O)CC[C@@H](O)[C@@](Sc4ccc(C)cc4)(C2=O)[C@H]3O)cc1,/,27*,/,/,/,/,20,-9
Cc1oc2c(c(C)cc3oc(=O)c(CC(=O)N[C@@H](C)C(=O)O)c(C)c32)c1C,3,-1,-33,16,4,2,/,/
COc1ccc(C)cc1NC(=O)ON=C1CCCCC1,/,-6,/,0,/,/,/,/
C(=N\Nc1nc2ccccc2[nH]1)/c1c[nH]c2ccccc12,0,33*,-67,0,-3,19,5,4
O=C(NCCN1C(=O)C2C3C=CC(C3)C2C1=O)c1cc(F)cc(F)c1 (stereo not given),/,-3,/,/,/,/,/,/
SMILES,PfHsp40 rescue,PrPC TRFRET,PrP UTR inh,Mtb FBA inh,BJeLR lethal,GDH-TPI inh,PrPC TRFRET cf,LD9 cytotox
O=S1(=O)c2ccc(N3CCC[C@H]3CO)cc2O[C@H]2CCN1C2,/,-5,/,/,/,/,/,/
S=c1nc[nH]c2c1[nH]c1ccccc12,5,135*,-24,-6,-2,3,142*,-1
O=S(=O)(CCN1CCN(c2ccccc2O)CC1)c1cc(Cl)ccc1Cl,3,36*,-14,-2,/,-4,3,-2
CCC(C)n1ncn(-c2ccc(N3CCN(c4ccc(O)cc4)CC3)cc2)c1=O (stereo not given),0,25*,-2,-3,-20,-1,30*,-8
COC(=O)[C@]12C[C@H](CC(=O)N3CCOCC3)C(=O)N(Cc3ccco3)C1=C[C@H](COCc1ccccc1)O[C@@H]2C,/,6,/,/,/,/,/,/
CCc1cc2cccc(C)c2nc1SCC(=O)NNC(=O)c1ccco1,-1,71*,-15,-1,4,10,98*,-3
COC(=O)C1=C(C(=O)OC)C2OC1c1cc3ccccc3cc12,71*,45*,-18,3,/,-1,17,98*
Nn1c(SCC(=O)NC2CCCCC2)nnc1-c1cc(-c2ccc(F)cc2)n[nH]1,/,0,/,/,/,/,/,/
COc1cccc2c3c(c(C)nc12)CCN3c1ccccc1,7,-2,-12,4,9,11,/,/
C=C(C)CSc1cc(C)c(C#N)c2nc3ccccc3n12,1,-13,-19,17,-4,-2,/,/
N#Cc1ccc(Oc2cnccn2)cc1,0,-7,-4,0,-2,10,/,/
CC(=O)N=c1sc2nc3ccccc3nc2n1N(C(C)=O)C(C)=O,2,28*,-12,5,-6,30,37*,3
O=C(CSc1ncnc2ccccc12)NCCCO,1,36*,-5,3,4,5,32*,-7
O=C(c1cc(C2CC2)nc2ccc(Br)cc12)N1N=C(C(F)F)CC1(O)C(F)F (stereo not given),-1,31*,-21,-2,1,11,21,1
CCOc1ccc2[nH]cc(C(=O)NCc3ccccc3)c(=O)c2c1,0,25*,-6,1,1,12,18,6
COC(=O)c1ccc(C(=S)N2CCOCC2)cc1,-2,1,-18,4,-14,11,/,/
COc1ccc(C(=O)Nc2nc3c(s2)CCCC3)cc1S(=O)(=O)N1CCCc2ccccc21,0,28*,5,2,21,20,24,5
O=C(Nc1ccc2c(c1)OCO2)c1ccc(Br)c(S(=O)(=O)N2CCCC2)c1,1,25*,-23,2,-3,2,21,7
Cc1c2n(c3ccccc13)CC/C2=N\O,2,-4,-22,2,-2,1,/,/
O=C(COc1ccc2ccccc2c1)NNC(=O)Cc1ccccc1,0,4,-14,1,-9,-3,/,/
CCOC(=O)CC[C@@H]1CC[C@]2(CCCN(C(=O)c3ccc4ccccc4n3)C2)O1,/,-2,/,/,/,/,/,/
CC(C)CCNC(=O)c1c(N)n(CC2CCCO2)c2nc3ccccc3nc12 (stereo not given),1,-3,-11,19,7,12,/,/
